This note sets out measurements from publication PMC11006913.

What all share (test): PBM; 200 nM protein, PBS
Holding throughout (details): dsDNA, one strand shown

Assay [1] deals with HOXB6 (Homo sapiens, UniProt P17509 132-218, K202E).
The target of assay [2] is HOXB6 (Homo sapiens, UniProt P17509 132-218).
The target of assay [3] is ALX4 (Homo sapiens, UniProt Q9H161 200-286, Q225E).
In assay [4] the target is T1, SIX6 (Homo sapiens, UniProt O95475 114-200, T165G).
T1 sequence: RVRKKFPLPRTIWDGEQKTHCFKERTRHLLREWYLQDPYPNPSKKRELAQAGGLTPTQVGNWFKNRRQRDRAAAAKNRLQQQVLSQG

Sequence of HOXB6 (Homo sapiens, UniProt P17509 132-218) (P17509 132-218): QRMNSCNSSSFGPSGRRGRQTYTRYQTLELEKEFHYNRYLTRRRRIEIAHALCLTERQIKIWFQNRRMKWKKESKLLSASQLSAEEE
Sequence of HOXB6 (Homo sapiens, UniProt P17509 132-218, K202E) (P17509 132-218 K202E): as the sequence (P17509 132-218) above, with K71E counted along it
Sequence of ALX4 (Q9H161 200-286 Q225E): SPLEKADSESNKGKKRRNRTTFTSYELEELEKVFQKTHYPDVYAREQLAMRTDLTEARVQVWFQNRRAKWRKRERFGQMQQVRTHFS

For AATACCAA, the binding signal is 9.59 upbm affinity estimate (log intensity, higher = more binding, comparable within an allelic series) in assay [1] and 10.2 upbm affinity estimate (log intensity, higher = more binding, comparable within an allelic series) in assay [2].
For the sequence CCAATTTC, the binding signal in assay [1] was 9.48 upbm affinity estimate (log intensity, higher = more binding, comparable within an allelic series); in assay [2], 10.1 upbm affinity estimate (log intensity, higher = more binding, comparable within an allelic series).
As for ATCACATG, the binding signal in assay [1] was 9.52 upbm affinity estimate (log intensity, higher = more binding, comparable within an allelic series); in assay [2], 9.98 upbm affinity estimate (log intensity, higher = more binding, comparable within an allelic series).
Take GGGCCCCA: the binding signal in assay [1] is 8.9 upbm affinity estimate (log intensity, higher = more binding, comparable within an allelic series); in assay [2], 8.9 upbm affinity estimate (log intensity, higher = more binding, comparable within an allelic series).
GGTTTTTA: the binding signal was 9.65 upbm affinity estimate (log intensity, higher = more binding, comparable within an allelic series) in assay [1] and 10.3 upbm affinity estimate (log intensity, higher = more binding, comparable within an allelic series) in assay [2].
For the sequence AGCCTAGG, the binding signal in assay [1] was 9.04 upbm affinity estimate (log intensity, higher = more binding, comparable within an allelic series); in assay [2], 9.03 upbm affinity estimate (log intensity, higher = more binding, comparable within an allelic series).
Consider CTGCCTGC, for which the binding signal in assay [1] is 9.03 upbm affinity estimate (log intensity, higher = more binding, comparable within an allelic series); in assay [2], 8.97 upbm affinity estimate (log intensity, higher = more binding, comparable within an allelic series).
In the case of CGGCGCGC, the binding signal was 9.13 upbm affinity estimate (log intensity, higher = more binding, comparable within an allelic series) in assay [1] and 9.19 upbm affinity estimate (log intensity, higher = more binding, comparable within an allelic series) in assay [2].
In the case of CTCCGAAG, the binding signal in assay [1] is 9.06 upbm affinity estimate (log intensity, higher = more binding, comparable within an allelic series); in assay [2], 9.02 upbm affinity estimate (log intensity, higher = more binding, comparable within an allelic series).
For CCGGCGCA, the binding signal in assay [1] was 9.01 upbm affinity estimate (log intensity, higher = more binding, comparable within an allelic series); in assay [2], 9.07 upbm affinity estimate (log intensity, higher = more binding, comparable within an allelic series).
Regarding AAGCAGGC, the binding signal is 9.08 upbm affinity estimate (log intensity, higher = more binding, comparable within an allelic series) in assay [1] and 9.05 upbm affinity estimate (log intensity, higher = more binding, comparable within an allelic series) in assay [2].
Consider AAATCGAC, for which the binding signal in assay [1] was 9.47 upbm affinity estimate (log intensity, higher = more binding, comparable within an allelic series); in assay [2], 10.1 upbm affinity estimate (log intensity, higher = more binding, comparable within an allelic series).
For the sequence CCAGTCCC, the binding signal was 9.1 upbm affinity estimate (log intensity, higher = more binding, comparable within an allelic series) in assay [1] and 8.95 upbm affinity estimate (log intensity, higher = more binding, comparable within an allelic series) in assay [2].
With GCTGGCTA, the binding signal in assay [1] was 9.09 upbm affinity estimate (log intensity, higher = more binding, comparable within an allelic series); in assay [2] it was 9 upbm affinity estimate (log intensity, higher = more binding, comparable within an allelic series).
With CCGACTCC, the binding signal was 9.11 upbm affinity estimate (log intensity, higher = more binding, comparable within an allelic series) in assay [1] and 9.01 upbm affinity estimate (log intensity, higher = more binding, comparable within an allelic series) in assay [2].
As for GGTATTAC, the binding signal was 9.66 upbm affinity estimate (log intensity, higher = more binding, comparable within an allelic series) in assay [1] and 10.2 upbm affinity estimate (log intensity, higher = more binding, comparable within an allelic series) in assay [2].
Take AAGGGACC: the binding signal in assay [1] was 9.07 upbm affinity estimate (log intensity, higher = more binding, comparable within an allelic series); in assay [2], 8.97 upbm affinity estimate (log intensity, higher = more binding, comparable within an allelic series).
As to CGTTGCCC, the binding signal in assay [1] was 9.13 upbm affinity estimate (log intensity, higher = more binding, comparable within an allelic series); in assay [2], 9.12 upbm affinity estimate (log intensity, higher = more binding, comparable within an allelic series).
For CGCGTGCC, the binding signal is 9.06 upbm affinity estimate (log intensity, higher = more binding, comparable within an allelic series) in assay [1] and 9.06 upbm affinity estimate (log intensity, higher = more binding, comparable within an allelic series) in assay [2].
As to GGCGGCAC, the binding signal is 9.08 upbm affinity estimate (log intensity, higher = more binding, comparable within an allelic series) in assay [1] and 9.21 upbm affinity estimate (log intensity, higher = more binding, comparable within an allelic series) in assay [2].
AATGGCTA: the binding signal in assay [1] was 9.56 upbm affinity estimate (log intensity, higher = more binding, comparable within an allelic series); in assay [2], 10.8 upbm affinity estimate (log intensity, higher = more binding, comparable within an allelic series).
Regarding CCAGCGGA, the binding signal in assay [1] was 9.05 upbm affinity estimate (log intensity, higher = more binding, comparable within an allelic series); in assay [2] it was 8.93 upbm affinity estimate (log intensity, higher = more binding, comparable within an allelic series).
For AATAAATC, the binding signal in assay [3] was 10.8 upbm affinity estimate (log intensity, higher = more binding, comparable within an allelic series).
As to AGGTGTGA, the binding signal in assay [4] is 10.5 upbm affinity estimate (log intensity, higher = more binding, comparable within an allelic series).
For AGGCGGAC, the binding signal in assay [1] is 9.08 upbm affinity estimate (log intensity, higher = more binding, comparable within an allelic series); in assay [2] it was 9.04 upbm affinity estimate (log intensity, higher = more binding, comparable within an allelic series).
Take CCCAGCTC: the binding signal in assay [1] is 9.08 upbm affinity estimate (log intensity, higher = more binding, comparable within an allelic series); in assay [2], 9.08 upbm affinity estimate (log intensity, higher = more binding, comparable within an allelic series).
As for CATGACAC, in assay [4], the binding signal was 10.7 upbm affinity estimate (log intensity, higher = more binding, comparable within an allelic series).
Consider CTCGGCTC, for which the binding signal in assay [1] is 9.06 upbm affinity estimate (log intensity, higher = more binding, comparable within an allelic series); in assay [2] it was 8.95 upbm affinity estimate (log intensity, higher = more binding, comparable within an allelic series).
For GACACCTC, the binding signal in assay [4] was 10.4 upbm affinity estimate (log intensity, higher = more binding, comparable within an allelic series).
Take CCGGAGCG: the binding signal in assay [1] was 9.07 upbm affinity estimate (log intensity, higher = more binding, comparable within an allelic series); in assay [2], 9.17 upbm affinity estimate (log intensity, higher = more binding, comparable within an allelic series).
For GGCGTGGA, the binding signal in assay [1] was 9.09 upbm affinity estimate (log intensity, higher = more binding, comparable within an allelic series); in assay [2] it was 9.03 upbm affinity estimate (log intensity, higher = more binding, comparable within an allelic series).
Consider TAGAATGA, for which the binding signal was 9.57 upbm affinity estimate (log intensity, higher = more binding, comparable within an allelic series) in assay [1] and 10.3 upbm affinity estimate (log intensity, higher = more binding, comparable within an allelic series) in assay [2].
GCGCTCCC: the binding signal was 9.05 upbm affinity estimate (log intensity, higher = more binding, comparable within an allelic series) in assay [1] and 8.94 upbm affinity estimate (log intensity, higher = more binding, comparable within an allelic series) in assay [2].
With AATGTTGT, the binding signal is 9.62 upbm affinity estimate (log intensity, higher = more binding, comparable within an allelic series) in assay [1] and 10.2 upbm affinity estimate (log intensity, higher = more binding, comparable within an allelic series) in assay [2].
In the case of ATTTCATA, the binding signal in assay [1] is 9.65 upbm affinity estimate (log intensity, higher = more binding, comparable within an allelic series); in assay [2] it was 10.2 upbm affinity estimate (log intensity, higher = more binding, comparable within an allelic series).
CGGTAGGC: the binding signal in assay [1] is 9.06 upbm affinity estimate (log intensity, higher = more binding, comparable within an allelic series); in assay [2], 8.98 upbm affinity estimate (log intensity, higher = more binding, comparable within an allelic series).
